Measured values published in PubChem BioAssay (NCI).
Compounds without any hit were thinned out: in the full panel of roughly 79,000, 15% have a hit. No stated cut-off is given here; in the data, active means growth inhibition above about 70%; inactive means the rest.

How the values were obtained:
[1] = NCI Yeast Anticancer Drug Screen. Data for the rad50 strain (AID 155);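 further: 0% = growth of vehicle-only cultures of the same strain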; settings: S. cerevisiae rad50 strain growth inhibition; at 50.0 µM; hits give high values
Procedure, shortened: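 Readout: growth inhibition relative to vehicle-treated cultures. Compound exposure was carried out in a genetically defined yeast strain deficient in DNA damage repair.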

[2] = NCI Yeast Anticancer Drug Screen. Data for the mec2-1 strain (AID 157); settings: S. cerevisiae mec2-1 strain, at 50.0 µM, hits give high values
Procedure, shortened: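 Each compound was tested on mec2-1 yeast, a strain altered in DNA damage repair or cell cycle control. Growth inhibition is reported relative to vehicle.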

[3] = NCI Yeast Anticancer Drug Screen. Data for the sgs1 mgt1 strain (AID 161);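 further: 0% = growth of cultures given vehicle only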; settings: S. cerevisiae sgs1 mgt1 strain, at 50.0 µM, hits give high values
Procedure, shortened: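 Genetically altered yeast, compound exposure, growth inhibition relative to vehicle.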

[4] = NCI Yeast Anticancer Drug Screen. Data for the cln2 rad14 strain (AID 165);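 further: 0% = growth equal to vehicle treated cultures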; settings: S. cerevisiae cln2 rad14 strain, at 50.0 µM, hits give high values
Procedure, shortened: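 Test compounds were added to cln2 rad14 yeast cultures; inhibition of growth was then determined by comparison with vehicle treatment.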

[5] = NCI Yeast Anticancer Drug Screen. Data for the bub3 strain (AID 167); settings: S. cerevisiae bub3 mutant strain, at 50.0 µM, hits give high values
Procedure, shortened: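 Readout: yeast growth inhibition, expressed relative to vehicle-only wells. The test organism is a mutant strain from a panel with lesions in DNA repair or checkpoint genes.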

[6] = NCI Yeast Anticancer Drug Screen. Data for the mlh1 rad18 strain (AID 175); settings: S. cerevisiae mlh1 rad18 strain growth inhibition; at 50.0 µM; hits give high values
Procedure, shortened: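 Inhibition values reflect reduced growth of mutant yeast versus vehicle-treated controls following compound exposure; the mutations affect DNA damage repair.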

Measured: growth inhibition

Brc1cncc(Br)c1
inactive: [1] 31.9% | [2] -9.35% | [3] -13.3% | [4] -2.1% | [5] -12.2% | [6] 1.4%

Cc1cc2oc(=O)[nH]c(=S)c2c(C)c1C
inactive: [1] -47.7% | [2] -19.2% | [3] -35.2% | [4] 2.45% | [5] -59.5% | [6] -36.6%

CC(=O)Oc1ccc(C(=O)c2ccc(OC(C)=O)cc2)cc1
inactive: [1] -7.5% | [2] -16.6% | [3] 6.25% | [4] -22.4% | [5] -4.45% | [6] 22.2%

CCOC(=O)c1c(/N=C/c2cc(Br)cc(Br)c2O)sc2c1CCCC2
inactive: [1] -14.2% | [2] -19.1% | [3] -13.2% | [4] -15.1% | [5] -13.9% | [6] -25.1%

COc1cccc(OC)c1C
inactive: [1] 15.1% | [2] -11.1% | [3] -10.6% | [4] 14.6% | [5] -4.25% | [6] 16.6%

COc1c(C)c(C)c(Br)c(C)c1C
inactive: [1] 6.35% | [2] 7.65% | [3] 6.7% | [4] 15.6% | [5] 0.55% | [6] 12.2%

CCSC(=S)S
inactive: [1] -0.35% | [2] -23% | [3] -12.2% | [4] 7.15% | [5] 0.25% | [6] -0.3%

C[CH2][Sn]([CH2]C)([O]C(=O)c1ccc(OC)c(OC)c1OC)[O]C(=O)c1ccc(OC)c(OC)c1OC
inactive: [1] 41.5% | [2] 27.6% | [3] 24.6% | [4] 28.3% | [5] 19.4% | [6] 24.8%

COC(=O)COC(=O)C1C(C(N)=O)N(CC(=O)OC)CCN1CC(=O)OC (stereo not given)
inactive: [1] 0.2% | [2] -0.9% | [3] -27.4% | [4] -7.35% | [5] -3.9% | [6] -5.95%

CCOC(=O)C(/C=N/Nc1ccc([N+](=O)[O-])cc1[N+](=O)[O-])Oc1cccc(OC)c1 (stereo not given)
inactive: [1] -8.85% | [2] -8.4% | [3] -19.8% | [4] -15.1% | [5] -8.75% | [6] -1.55%

Cc1[nH]c2ccccc2c(=O)c1-c1ccccc1
inactive: [1] -12.2% | [2] -14.2% | [3] -5.25% | [4] -38% | [5] 0.35% | [6] -35.8%

Cl/C(=C\c1ccccc1)c1ccccc1
inactive: [1] 20.4% | [2] -6.55% | [3] -5.7% | [4] -42.5% | [5] 7.7% | [6] -6.55%

COc1ccc(-c2coc3c4c(c(CC=C(C)C)c(O)c3c2=O)OC(C)(C)C=C4)cc1OC
inactive: [1] 29.9% | [2] 13.8% | [3] 10.9% | [4] 37.7% | [5] 4.1% | [6] 16.8%

CC1=C(c2ccc(C)cc2)NC(=S)C(C)C(c2ccc(C)cc2)=N1 (stereo not given)
inactive: [1] -11.2% | [2] -24.6% | [3] 15.3% | [4] 8.15% | [5] 0.95% | [6] 19.8%

COc1cc(-c2oc3ccccc3c(=O)c2O)cc(OC)c1OC
inactive: [1] -29.6% | [2] -51.8% | [3] -16.3% | [4] -22.8% | [5] -42% | [6] -14.1%

COC(=O)C(CC12CC3CC(CC(C3)C1)C2)NC(=O)C(N)CC(=O)O (stereo not given)
inactive: [1] -42.9% | [2] -30.4% | [3] -23.8% | [4] 15.9% | [5] 14.7% | [6] -24.4%

O=[N+]([O-])c1ccc(-c2nnn(C3CC3)c2N2CCCCC2)cc1
inactive: [1] -7.85% | [2] -5.6% | [3] -3.4% | [4] -0.5% | [5] -4.35% | [6] 5.15%

O=C(/C=C/c1ccco1)CCN1CCOCC1
inactive: [1] 8.15% | [2] -4.6% | [3] 24.8% | [4] -44.1% | [5] -7.25% | [6] 13.8%

O=C(Nc1ccc(C(=O)O)cc1)Nc1nccs1
inactive: [1] 16.9% | [2] 6.5% | [3] 18% | [4] -16.7% | [5] 7.2% | [6] 43.7%

CC(C)CC1CC(=O)C(=O)C(CC(C)C)C1 (stereo not given)
inactive: [1] 8.25% | [2] 0.5% | [3] 3.45% | [4] -17.5% | [5] 3.95% | [6] -1.05%
